HUVEC tox TNFa = toxic to HUVEC cells under TNF alpha stimulation | HUVEC TNFalpha-stimulated, Hoechst cell count, imaging | cell count reduction, % at 2 µM | hit rate 0.17% among 93,000;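 active = cell count reduction exceeding the screen mean by over 5 SD, scaled to untreated wells per plate, cut at about 78% in these data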;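 also: cells counted after 24 h of TNF alpha exposure following the 1 h pretreatment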
IL1B NFkB pot = enhances IL-1B driven NFkB nuclear translocation. HUVEC IL-1B NFkB p65 nuclear translocation imaging. activation, % at 2 µM. hit rate 0.3% among 94,000. AID 819;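 active = activation above 40%, about the mean plus 3 SD, also judged a hit on visual image review; inconclusive = activation above 40% but not a hit on visual review; inactive = activation not above 40% and no visual hit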;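 also: percent activation is computed from the nuclear over cytoplasmic p65 intensity ratio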
HUVEC tox IL1B = HUVEC cytotoxicity counter-screen, IL-1B stimulated; HUVEC cell count loss, Hoechst imaging; cell count reduction, % at 2 µM; hit rate 0.41% among 94,000; AID 845;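 active = cell count reduction more than 3 SD above the screen-wide mean, cut at about 70% in these data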;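 also: normalized per plate to untreated control cells as the no-loss baseline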
VCAM1 TNFa inh = reduces TNF alpha induced VCAM1 expression in HUVEC | HUVEC TNFa-induced VCAM-1 immunofluorescence, high-content imaging | AID 802 | hit rate 0.48% among 95,000 | inhibition, % at 2 µM;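 active = inhibition above the batch mean plus 3 SD, with images confirmed as a hit by eye, cut at about 37% in these data; inconclusive = inhibition above that limit but hit not confirmed in images; inactive = inhibition not above that limit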;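 also: 0% = TNF-stimulated DMSO wells and 100% = unstimulated control wells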
E-sel TNF inh = TNF alpha driven E-selectin expression inhibition; AID 1246; inhibition, % at 2 µM; HUVEC TNFa-induced E-selectin immunofluorescence, high content; hit rate 0.71% among 120,000;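 active = inhibition above the batch mean plus 3 SD, and confirmed as a hit on visual image review, cut at about 43% in these data; inconclusive = passes the inhibition cutoff but fails visual image review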;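 also: 0% = TNF-stimulated DMSO wells and 100% = unstimulated control wells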
IL1B NFkB inh = blocks IL-1B driven NFkB nuclear translocation in HUVEC cells | HUVEC IL-1B NFkB p65 nuclear translocation imaging | inhibition, % at 2 µM | hit rate 0.43% among 94,000 | AID 796;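 active = inhibition above about 30% together with a positive call from visual inspection of the well image, limit read from the data; inconclusive = inhibition above a set limit but visual check negative; inactive = inhibition not above a set limit, visual check negative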;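 also: nuclear over cytoplasmic p65 intensity ratio measured by imaging; 0% = IL-1B stimulated DMSO wells and 100% = unstimulated DMSO wells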
* = called active by the depositor; ? = inconclusive; . = not tested or not shown. In the library only some 1.7% were active in any assay of this set; here they are far more common.

SMILES	HUVEC tox TNFa	IL1B NFkB pot	HUVEC tox IL1B	VCAM1 TNFa inh	E-sel TNF inh	IL1B NFkB inh
COc1ccc(-c2csc(NC(=O)/C(N=Nc3ccccc3)=C(\C)O)n2)cc1	.	.	.	.	6	.
CCCCC(=O)Nc1nnc(CCOC)s1	.	.	.	.	-45	.
CC(C)CCN1CCN(CC#Cc2ccccc2)CC1CCO (stereo not drawn)	.	.	.	.	-2	.
Cc1nnc(SCC(=O)c2ccccc2)n1Cc1ccccc1	.	.	.	.	17	.
CCN(CC)S(=O)(=O)c1ccc(OC)c(NC(=O)c2cc(C)on2)c1	.	.	.	.	-19	.
CCOC(=O)C(C)Oc1cccc2c(=O)n(CC(=O)NCc3ccc4c(c3)OCO4)ccc12 (stereo not drawn)	94*	14	-48	39	.	-14
COc1cc(NC(=O)c2ccc(COCC(F)(F)F)o2)cc(OC)c1OC	21	4	2	50*	16	-4
CC(C)(C)NC(=O)COC(=O)c1ccc(NC(=O)CC#N)cc1	.	.	.	.	12	.
CSc1cccc(NC(=O)Nc2ccc(Cl)cc2)c1	-1	-76	-11	-3	-14	76*
CCCCOc1ccccc1Cn1c(=O)oc2ccc(C)cc21	3	1	-8	-10	-32	-1
CCOC(=O)c1nnsc1Nc1ccc(C)c(C)c1	.	.	.	.	0	.
CCNC(=O)CN(CCc1ccccc1)S(=O)(=O)c1ccc(OC)cc1	-14	-6	6	7	13	6
O=C(CSc1nnc(CNc2ccc(F)cc2)o1)N1CCCc2ccccc21	.	.	.	.	63*	.
CCCCc1nc(NCC2CCCO2)c(C#N)c2c1COC(C)(C)C2 (stereo not drawn)	-3	-11	84*	30	-44	12
CC1(C)CC(CC(=O)Nc2nccs2)(c2ccccc2)CCO1 (stereo not drawn)	.	.	.	.	-13	.
CC1(C)CC2CC(C)(CN2C(=O)COC(=O)CNC(=O)c2ccc(Cl)c(Cl)c2)C1 (stereo not drawn)	.	.	.	.	4	.
CC(C)(C)Cc1nnc(NS(=O)(=O)c2ccc(F)cc2)s1	-5	98*	-8	-22	-11	-98
O=C(Nc1ccccc1C(=O)NC(Cc1ccccc1)C(=O)NC1CCCCCC1)c1ccccc1 (stereo not drawn)	-16	-5	33	0	-47	5
O=C1c2ccccc2CN1CCNS(=O)(=O)c1ccc(Cl)cc1	-11	-98	92*	-12	-6	98*
O=C(Cn1c(-c2cncs2)nc2ccccc21)NCc1ccccc1	5	-2	90*	1	-7	2
COc1ccc(S(=O)(=O)NC(CC(=O)NCc2ccco2)C(C)C)cc1 (stereo not drawn)	100*	.	.	?	.	.
COC(=O)CSc1nnc(CNc2ccc(Cl)cc2)n1-c1ccccc1	6	7	2	3	-15	-7
Nc1sccc1C(=O)c1ccc(Cl)cc1	-62	18	-38	92*	-2	-18
O=C(O)c1ccc(-c2ncc[nH]2)cc1	.	.	.	.	-12	.
CCCCOC(=O)CCn1c(=S)oc2ccccc21	0	13	-35	-5	66*	-13
SMILES	HUVEC tox TNFa	IL1B NFkB pot	HUVEC tox IL1B	VCAM1 TNFa inh	E-sel TNF inh	IL1B NFkB inh
O=C(c1ccc(CS(=O)(=O)c2ccc(Br)cc2)o1)N1CCOCC1	-15	-1	-12	9	.	1
CCC(=O)Nc1ccc(NC(=O)c2ccccc2Cl)nc1	62	1	-8	30	5	-1
COc1cccc(C(=O)Oc2cc(N)n(S(=O)(=O)c3ccc(C)cc3)n2)c1OC	-14	-33	-4	-4	-29	32*
Cc1ccc(S(=O)(=O)N(C)c2cc(S(=O)(=O)N3CCC(C)CC3)c(C)cc2C)cc1	-38	21	94*	-2	-28	-21
Cc1cc(C)cc(NC(=S)NC2CC3CCCC(C2)N3C2CC2)c1 (stereo not drawn)	.	.	.	.	100*	.
Cc1cc(C)c(S(=O)(=O)/N=C2\C=CC(=O)C(Cl)=C2)c(C)c1	-5	-31	23	2	-6	31*
Cc1ccc(SCC(=O)Nc2ccc(S(N)(=O)=O)cc2)cc1	.	.	.	.	-48	.
O=C(CSc1ncn[nH]1)CSc1ncn[nH]1	.	.	.	.	10	.
O=C(c1ccc(Cl)c(S(=O)(=O)N2CCCC2)c1)N1CCN(c2ncccn2)CC1	.	.	.	.	9	.
Cc1c(C(=O)OC(C)C)[nH]c2c1C(=O)CC(C)(C)C2	-6	-96	87*	4	21	96*
Cc1ccn2cc(CCNS(=O)(=O)c3ccc(F)c(C(F)(F)F)c3)nc2c1	-14	22	5	-4	89*	-22
C=CCN(CC=C)S(=O)(=O)c1ccc(NC(=S)NC(=O)/C=C/c2cccc3ccccc23)cc1	2	7	7	-10	68*	-6
CN(C)S(=O)(=O)c1cccc(NC(=O)CN2C(=O)NC(CCc3ccccc3)C2=O)c1 (stereo not drawn)	.	.	.	.	-2	.
COc1ccc2c(c1)O[C@@H](c1cccc(C(F)(F)F)c1)[C@H](OC(=O)NCCc1ccc(OC)c(OC)c1)C2=O	.	.	.	.	-27	.
CCc1ccc(N2CC(C(=O)OCC(=O)NC3CCS(=O)(=O)C3)CC2=O)cc1 (stereo not drawn)	.	-24	92*	-32	-23	24
CC(C)Cc1nnc(NS(C)(=O)=O)s1	2	.	.	-3	52*	.
COc1ccc(NC(=O)/C(Cl)=C(/Cl)S(=O)(=O)Cc2ccccc2)cn1	-1	68*	-3	28	27	-68
O=C(Oc1nsnc1N1CCOCC1)N1CCOCC1	-9	-3	43	14	77*	3
CCCCN(CCCC)CCNC(=O)CSCc1ccc(C)cc1	.	.	.	.	-10	.
CCOC(=O)c1ccc(NC(=O)Cn2nnc(-c3ccc(F)cc3)n2)cc1	.	.	.	.	-16	.
Cc1ccc(S(=O)(=O)Cn2nnnc2C(c2ccccc2)N2CCN(c3ccccc3)CC2)cc1 (stereo not drawn)	-14	-57	23	-6	18	57*
O=C(c1ccc2snnc2c1)N1CCSCC1	84*	21	-15	78*	.	-21
Cc1cccc(/C=N/NC(=O)c2cc3c(s2)-c2ccccc2CC3)c1	-12	-52	-27	9	22	52*
O=C(Cn1ncc(Cl)c(Cl)c1=O)c1ccc(Cl)cc1	16	-16	-165	16	28	16
Cc1cc(C)c(/C=N/NC(N)=O)c(C)c1/C=N/NC(N)=O	44	0	-23	69*	-29	0
COc1cc(C2/C(=C(/O)c3ccc(OCC(C)C)cc3)C(=O)C(=O)N2CCN(C)C)ccc1O (stereo not drawn)	-14	41*	-97	-5	16	-41
COc1ccc(-c2nn3c(-c4ccccc4)nnc3s2)cc1	-26	0	-9	2	3	0
CC(Oc1ccccc1Cl)c1nnc(N)s1 (stereo not drawn)	5	1	-4	-2	4	-1
CC(C)C(=O)c1cn(CC(=O)NCC2CCCO2)c2ccccc12 (stereo not drawn)	8	-5	9	-4	23	5
CN(C)CCSc1nnc2[nH]c3ccccc3c2n1	.	.	.	.	7	.
